For orientation: viability means a read-out of living cells in per cent, often relative to untreated cells.

Here are results for five compounds from PubChem BioAssay.

Assay [1] is described as follows: Wnt pathway potentiators raising nuclear beta-catenin – imaging, WNT3A-conditioned medium, mouse C2C12, NPC library, primary screen (AID 1117326; in the data active means nuclear beta-catenin stimulation mostly above about 4.2%, no sharp cut-off; inactive means mostly below about 10%). Conditions: stronger effect = higher value.
Assay [2] can be described thus: stimulators of insulin release from INS-1E, primary screen, cell-based, 5 mM glucose, NPC library (AID 1117329;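 active means compound raises insulin release from rat beta cells at 5 mM glucose, no numeric limit stated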). Conditions: rat INS-1E insulin secretion, at 10 µM, stronger effect = higher value.
Assay [3] in a line: growth inhibition of GSK3B-pretreated HCT116 cells – cell-based, CellTiter-Glo, 0.2 to 20 µM (AID 1117336;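 active means compounds lowering colon cancer cell viability after pretreatment blocking the GSK3B kinase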). The note with it: HCT116 viability after GSK3B inhibitor, at 20 µM, stronger effect = higher value. Background: In ATP-based viability assays light output follows the ATP content of the culture.
The nature of assay [4]: inhibition of endothelial tube formation, primary screen, imaging, VEGF stimulated, CD31 staining, tube area, NPC library (AID 1117340;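 active means compound that reduces growth-factor-driven endothelial tube area in a mixed cell culture, no cutoff stated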). The note with it: VEGF-stimulated ADSC/ECFC co-culture, at 10 µM, stronger effect = higher value.
Assay [5] in a line: GLP1 release stimulators, primary, NCI-H716, NPC library (AID 1117341). The note with it: NCI-H716 cells, at 10 µM, stronger effect = higher value.
Assay [6] can be described thus: HCT116 colon cancer cell growth inhibition, primary screen, CellTiter-Glo luminescence, NPC library (AID 1117342;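 active means compounds that lower survival of HCT116 colon cancer cells in the luminescence readout, no numeric limit stated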). Conditions: at 20 µM (top of the series).
A short description of assay [7]: reduced SW480 viability measured with CellTiter-Glo, NPC library, primary (AID 1117343;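 active means compounds that lower viability of the colon cancer cells in the luminescence readout, with no numeric limit stated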). The note with it: CellTiter-Glo luminescence; at 20 µM (top of the series).
The nature of assay [8]: NPC library primary testing for decreased DLD-1 cell viability via CellTiter-Glo (AID 1117346;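 active means compounds that lower survival of DLD-1 colon cancer cells in the luminescence readout, no cutoff given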). The note with it: DLD-1 viability, CellTiter-Glo luminescence; at 20 µM (top of the series).
Assay [9] can be described thus: viability loss with induced miR-34 in A549 – imaging, A549 dox-inducible miR-34, nuclei and caspase counts, primary screen (AID 1347080;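 active means compounds whose cell count with miR-34 switched on is under 0.7 times the count with it off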). The note with it: A549 miR-34 inducible, Hoechst nuclei count, 48 h.
Assay [10] is described as follows: MELAS cybrid and Rieske KO viability enhancers – cell-based, MELAS cybrids, Rieske KO mouse fibroblasts, CellTiter-Glo, primary screen (AID 1508586;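 active means mean z-score across replicates of 1.96 or higher in either the MELAS or the Rieske mutant cell line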;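 further: z relative to plate mean and SD of compound and empty wells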). Conditions: low glucose.
A short description of assay [11]: compounds altering circadian rhythm period length – cell-based, LOPAC library, luminescence reporter (AID 2774; call rule not given here;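 further: values are relative to mean of DMSO wells on each plate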). Conditions: circadian reporter cells, at 7 µM, actives lie on both sides.
Assay [12] in a line: P. berghei load reduction in hepatocytes – cell-based, HepG2, luciferase luminescence, HepG2 viability, primary screen (AID 624349; in the data active means parasite load remaining mostly below about 12%, no sharp cut-off; inactive means mostly above about 10%;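 further: 100% = mean of DMSO negative control wells on the same plate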). Conditions: P. berghei liver stage in HepG2, luciferase luminescence, concentration not given here; parasite load remaining: stronger effect = lower value; viability: measured here: HepG2 viability without parasites.
Assay [13] in a line: compounds altering viability of human ES cells (AID 493140; call rule not given here;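 further: cells exposed to compounds for four days before counting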). Conditions: human embryonic stem cell survival screen; stronger effect = higher value.
Where [14] appears, read: stronger effect = lower value, cell number ratio, induced over uninduced.
The mark [15] stands for this setting: measured here: relative caspase fold change +Dox/-Dox.
The mark [16] stands for this setting: measured here: total cells with miR-34 induction, stronger effect = lower value.
Setting [17] is: measured here: total cells without miR-34 induction.
The mark [18] stands for this setting: MELAS cybrid survival, CellTiter-Glo 48 h, stronger effect = higher value.
[19] abbreviates: Rieske KO mouse fibroblast survival, CellTiter-Glo 72 h.

Several values for one entry are separate records, joined by “and”; a condition that tells them apart may be missing. Equal entries are not always repeated. Activity calls are given as the source filed them.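 How the source made its calls, unless noted: active means compound raises GLP1 secretion from the human gut endocrine cells, with no numeric limit stated; inactive means the rest.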

As for `CCCCCCCCCCCC[N+](C)(C)CCOc1ccccc1`, the nuclear beta-catenin stimulation in [1] (at 10 µM) is 20.4% (inactive); in [1] (stimulation, at 2 µM), 0.6%. In addition, the insulin secretion stimulation in assay [2] was 5.9% (inactive). In addition, in assay [3], the viability decrease is 110% (active). For the same compound, in [4], the tube area decrease is 111% (active). For the same compound, the GLP1 secretion stimulation in assay [5] is 67% (active). Further, the inhibition of viability in [6] was 112% (active). Further, the viability decrease (inhibition) in assay [7] is 134% (active); in assay [8] it was 101% (active). Also, the fold change in assay [9] (setting [14]) was 0.988 (inactive); in assay [9] (setting [15]) it was 0.958. For the same compound, the results for the cell count in assay [9] (setting [16]) and in assay [9] (setting [17]) were 6790 and 6870, respectively. The z-score in assay [10] (setting [18]) was -0.488 (inactive); in [10] (setting [19]) it was -0.197.

As to `Clc1cccc(N2CCNCC2)c1`, the period change in assay [11] was 0.065 h (inactive). For the same compound, the nuclear beta-catenin stimulation in assay [1] (at 10 µM) was 1% (inactive); in assay [1] (stimulation, at 2 µM), 0.1%. Moreover, the insulin secretion stimulation in [2] was 3.9% (inactive). For the same compound, the viability decrease in assay [3] was 15% (inactive). Also, the tube area decrease in [4] was 3.3% (inactive). Also, the GLP1 secretion stimulation in assay [5] is 6.5% (inactive). Moreover, the inhibition of viability in assay [6] is 10.8% (inactive). Moreover, the figures for the viability decrease (inhibition) in assay [7] and in assay [8] were 68.5% (active) and 26.4% (inactive), respectively.

Consider `COP(=S)(OC)Oc1cc(Cl)c(Cl)cc1Cl`, for which the parasite load remaining in [12] is 48.6% (inactive). Further, the viability in [12] is 108%. Also, the nuclear beta-catenin stimulation in [1] (at 10 µM) was 2.5% (inactive); in assay [1] (stimulation, at 2 µM), -0.1%. In addition, the insulin secretion stimulation in [2] was 2.1% (inactive). For the same compound, in assay [3], the viability decrease is -23.4% (inactive). Further, the tube area decrease in [4] was -3.6% (inactive). The GLP1 secretion stimulation in assay [5] is 3.7% (inactive). Further, the inhibition of viability in assay [6] is 9.4% (inactive). Besides, the viability decrease (inhibition) in [7] was 32% (inactive); in assay [8], 15.4% (inactive). The fold change was 0.898 (inactive) in assay [9] (setting [14]) and 3.75 in [9] (setting [15]). The cell count came to 12000 in [9] (setting [16]) and 13300 in assay [9] (setting [17]).

Consider `O=C(CCCN1CCC(n2c(=O)[nH]c3ccccc32)CC1)c1ccc(F)cc1`, for which the survival in assay [13] was 11.5 (inactive). Besides, in assay [12], the parasite load remaining was -5.69% (inactive) and 52.9% (inactive). The viability in [12] was 105% and 74.8%. The nuclear beta-catenin stimulation in assay [1] (at 10 µM) was 4.7% (inactive); in assay [1] (stimulation, at 2 µM), 3%. Besides, in [2], the insulin secretion stimulation is 0.7% (inactive). Also, in assay [3], the viability decrease was -40.8% (inactive). The tube area decrease in [4] is 8% (inactive). Besides, in [5], the GLP1 secretion stimulation was 2.9% (inactive). The inhibition of viability in assay [6] was 19.9% (inactive). Further, the viability decrease (inhibition) was 29.4% (inactive) in assay [7] and 2.6% (inactive) in assay [8]. Also, the fold change was 0.825 (inactive) in [9] (stronger effect = lower value) and 1.64 in assay [9] (setting [15]). Also, the cell count was 7580 in [9] (setting [16]) and 9190 in [9] (setting [17]). For the same compound, the z-score in [10] (setting [18]) is 0.0917 (inactive); in [10] (setting [19]), -0.147.

For the compound `OC(c1ccccc1)(c1ccccc1)C1CCNCC1`, the survival in assay [13] was 34.8 (inactive). In addition, the parasite load remaining in assay [12] was 42.4% (inactive) and 92.2% (inactive). Moreover, the viability in assay [12] was 47.4% and 92.3%. The nuclear beta-catenin stimulation in assay [1] (at 10 µM) is -0.1% (inactive); in [1] (stimulation, at 2 µM), 0.4%. For the same compound, the insulin secretion stimulation in assay [2] was 17.4% (inactive). For the same compound, the viability decrease in assay [3] is -5.8% (inactive). Besides, in [4], the tube area decrease was 27.7% (inactive). Moreover, the GLP1 secretion stimulation in assay [5] was 0.1% (inactive). The inhibition of viability in [6] is -10.1% (inactive). Moreover, the viability decrease (inhibition) in assay [7] was 117% (active); in assay [8] it was 2.9% (inactive). Besides, the fold change is 0.979 (inactive) and 0.871 (inactive) in assay [9] (stronger effect = lower value); 1.21 and 1 in assay [9] (setting [15]). In addition, the cell count in assay [9] (setting [16]) was 8990 and 7950; in [9] (setting [17]) it was 9180 and 9130. The z-score in assay [10] (setting [18]) was -0.109 (inactive) and -0.124 (inactive); in assay [10] (setting [19]) it was -0.152 and 0.513.
